Assay results: PubChem BioAssay AID1508649 (National Center for Advancing Translational Sciences (NCATS), 2021)
Screen size: about 43,000 compounds; about 830 (1.9%) were called active. Another 30% or so got no clear call; they are omitted. Shown is part of a subset that was picked to be rich in actives. Unmarked numbers belong to inactive results. Rule for the calls: active = clear falling dose curves in both reporters; inconclusive = both reporters move, but less clearly or upward; inactive = either reporter flat; the % is the NLuc reporter signal.

assay: Cell-based coincidence reporter assay to measure PMP22 gene transcription in S16 Pmp22-F2sN cells - Primary screen; settings: S16 Pmp22-F2sN Schwann cells (luciferase reporters placed in the Pmp22 gene), FLuc/NLuc coincidence luminescence, 24 h; series mostly up to 57.5 µM; activity change, negative = inhibition: at the top concentration
From the text: Assay Provider: Jim Inglese Ph.D. National Center for Advancing Translational Science, National Institutes of Health, Rockville, MD CMT is a heterogeneous group of neurological disorders that affect approximately 1 in 2,500 people. In particular, the most common form of CMT, CMT1A is genetically linked to the duplication of the PMP22 gene which leads to Schwann cell overexpression, thus manifesting itself as a typical case of dose-sensitive diseases. To identify small molecule compounds that can mediate the expression of PMP22 we developed a phenotypic assay screening strategy by utilizing genome editing techniques to construct Schwann cell lines containing novel reporter technology to monitor the transcriptional or translational regulation of PMP22. For high sensitivity we use a bioluminescent reporter system embedded in the 3' UTR of the PMP22 gene (S16(c9) Pmp22-F2sN) to identify compounds that inhibit gene expression. […] We can further discriminate the effect of all transcriptionally active molecules on PMP22 translation or stability with an assay that incorporates a short NLuc peptide (HiBiT) at the C-terminus of expressed PMP22 (S16(f8) PMP22-HiBiT) allowing alpha complementation and luminescence detection of membrane-associated PMP22 protein. These assays were screened against the NCATS Sytravon Library Collection. Miniaturization of these assays to 1536-well plate format for quantitative high throughput screening (qHTS) yielded rich data sets immediately from the qHTS assay (S16(c9) Pmp22-F2sN), when compared with data from a cell viability assay (Cell TiterGlo) to identify compounds that decreased the output signals through cellular toxicity to streamline the selection process of actives for subsequent characterization using the HiBiT assay (S16(f8) PMP22-HiBiT).
Cell-based coincidence reporter assay to measure PMP22 gene transcription in S16 Pmp22-F2sN cells PROTOCOL TABLE (format as described by Inglese J, Shamu CE and Guy RK. 2007) SEQUENCE No. (e.g., 1, 2, 3, etc.); […] (e.g., Cells, Incubation, Reagent, etc.); VALUE and DESCRIPTION. 1. Cells. Add 500-1,000 cells in 4 uL in growth media (DMEM High Glucose, No Phenol Red media + 10% heat-inactivated FBS + 1% Pen/Strep supplemented media) per well into Greiner 1536-well white/solid bottom high base, TC-treated plates. 2. Compounds. Library compounds and controls added at 23nL per well, transferred by Pin Tool. 3. Incubation. Incubate plates at 37C, 5% CO2, 95% RH for 24 h. 4. Reagent. Add 3.5uL Nano-Glo Dual-Luciferase Reporter Assay System reagent 1: Lysis and FLuc reagent per well of Greiner 1536-well plates. 5. Incubation. Incubate plates at room temperature for 10 min., protect from light. 6. Detector. FLuc luminescence measured using CCD-based camera (Viewlux). 7. Reagent. Add 3.5uL Nano-Glo Dual-Luciferase Reporter Assay System reagent 2: Stop&Glo reagent per well of Greiner 1536-well plates. 8. Incubation. Incubate plates at room temperature for 10 min., protect from light. 9. Detector. NLuc luminescence measured using CCD-based camera (Viewlux). NOTES (numbers refer to Sequence numbers above; values are from representative experiments) 6. Luminescence Read #1 (FLuc): Clear filter; Exposure = 10 sec, Gain = High, Speed = Slow, Binning = 2X 9. Luminescence Read #2 (NLuc): Clear filter; Exposure = 1 sec, Gain = High, Speed = Slow, Binning = 2X REFERENCES: 1. Inglese J, Shamu CE and Guy RK, Reporting data from high throughput screening of small molecule libraries, Nature Chemical Biology, 2007, 3(8): 438-441. doi.org/10.1038/nchembio0807-438 2. Yasgar A, Shinn P, Jadhav A, Auld DS, Michael S, Zheng W, Austin CP, Inglese J and Simeonov A, Compound Management for Quantitative High-Throughput Screening. J. Assoc. Lab. Auto., 2008, 13: 79-89. doi: 10.1016/j.jala.2007.12.004
% is set by controls: 0 for no effect and ±100 for the full control effect; potency is the fitted concentration of half-maximal effect.

SMILES | Potency | activity change, negative = inhibition [%]
COc1ccc(CNC(=O)CSc2nc3ccccc3nc2Cc2ccccc2)cc1 | – | 0.264
COc1ccccc1-c1cc2nc(C)c(CCC(=O)O)c(C)n2n1 | – | 27.9
Cc1cc(C)cc(NC(=O)CCS(=O)(=O)c2cc3c4c(c2)CCN4C(=O)CC3)c1 | – | -4.74
COc1ccc(N2CCN(C(=O)c3c(C)oc4nc(C)nc(N5CCCC5)c34)CC2)cc1 | – | -27.4
CCc1ccc(Nc2nn3c(=O)c4cc5c(cc4nc3s2)OCO5)cc1 | – | -6.98
CCc1ccccc1NC(=O)N1CCN(C(=O)c2nsc3ccccc23)CC1 | – | 2.47
O=C(c1ccc(C(F)(F)F)cc1)N1CCC(c2nc(-c3ccc(S(=O)(=O)N4CCCC4)cc3)no2)CC1 | 14.2 µM (active) | –
COc1cc(NC(=O)C2CCN(c3cnccn3)CC2)cc(OC)c1 | – | -10.2
COC(=O)c1c(NC(=O)CCCOc2ccccc2)sc2c1CCC(C)C2 (configuration not stated) | – | 7.02
COc1ccc(NC(=O)c2oc3ccc(S(=O)(=O)N4CCOCC4)cc3c2C)cc1 | – | 14.2
Cc1ccc(C2C=C(c3ccc(Cl)cc3)Nc3nc(NC(=O)CCC(=O)O)nn32)cc1 (configuration not stated) | – | -1.58
COc1ccc(OC)c(CNC(=O)Cn2nc(C)c3c(C)n(-c4ccccc4)nc3c2=O)c1 | – | -3.25
O=C(CCc1nc(CN2CCN(S(=O)(=O)c3ccc(Cl)cc3)CC2)no1)N1CCCCC1 | – | -9.23
Cc1ccc(CCNC(=O)C2CCN(c3nnc(-n4cccc4CNc4ccc(C)cc4)s3)CC2)cc1 | 20 µM (active) | –
COc1ccc(OC)c(NC(=O)C2CCN(S(=O)(=O)c3ccc(C)cc3)CC2)c1 | – | 2.94
Cc1ccc(-c2noc(CSc3nnc(-c4ccc(Cl)cc4)n3C)n2)cc1 | – | -54.7
CCC1CCCCN1CCCNC(=O)c1cc2c(Cl)nc3ccccc3c2s1 (configuration not stated) | 17.8 µM (active) | –
COc1cccc(CNS(=O)(=O)c2cc3c(cc2C)n(C)c(=O)c(=O)n3C)c1 | – | -24.1
CCOC(=O)c1ccc(NC(=O)Cn2c(=O)n(-c3ccc(C)cc3)c(=O)c3c2cnn3C)cc1 | – | 3.69
CCOC(=O)C1CCN(C(=O)CSc2c3c(nc4ccc(Cl)cc24)CCCC3)CC1 | 18.9 µM (active) | –
Cc1ccc(Cn2c(C)c3cnn(CC(=O)NCc4ccccc4)c(=O)c3c2C)cc1 | 8.43 µM (active) | –
Cc1cccc(NC(=O)CSc2nc(-c3ccco3)cc(C(F)(F)F)n2)c1C | – | -2.59
Cc1cccc(NC(=O)Cn2cc(S(=O)(=O)Cc3ccccc3Cl)c3ccccc32)c1 | – | -23.6
O=C(CSc1nnc(-c2ccccc2F)o1)Nc1cccc(C(F)(F)F)c1 | – | 5.33

SMILES | Potency | activity change, negative = inhibition [%]
CCCS(=O)(=O)c1ncc(Cl)c(C(=O)Nc2scc(-c3ccccc3)c2C(=O)OCC)n1 | 5.97 µM (active) | –
COc1ccc(-c2nn3c(=O)cc(CN4CCN(C(=O)c5ccc(OC)c(OC)c5)CC4)nc3s2)cc1 | – | 12.8
O=c1cc(COc2cccc(C(F)(F)F)c2)nc2sc3c(n12)CCCC3 | – | -19.3
Cc1ccccc1CNC(=O)C(=O)NCC(c1cccs1)S(=O)(=O)c1cccs1 (configuration not stated) | – | -27.5
COc1cc(OC)cc(-c2nc3nc(C)c(CCC(=O)Nc4ccc(C)cc4)c(C)n3n2)c1 | – | 1.75
CCOC(=O)c1sc(NC(=O)/C=C/c2ccc(C(C)C)cc2)c(C(=O)OCC)c1C | – | -30.7
COc1ccccc1-c1noc(-c2ccc(NCc3ccccc3)c([N+](=O)[O-])c2)n1 | – | -5.34
CCOc1ccc(N2CC(c3nc4ccccc4n3CCOc3ccc(OC)cc3)CC2=O)cc1 (configuration not stated) | – | -6.83
Cc1ccc(-n2nc(C)c(C(=O)O)c2-n2cccc2)cc1 | – | -0.533
COc1cc(OC)c(NC(=O)c2nc(-c3ccncc3)no2)cc1Cl | – | -11.9
O=C(CC1Oc2ccccc2NC1=O)NCc1ccc(F)cc1 (configuration not stated) | – | -7.34
Cc1nnc(C)n1-c1ccc(C(=O)Nc2cccc(Br)c2)cc1 | – | 23.7
O=C(Cn1nc(Cc2cccnc2)c2ccccc2c1=O)N1CCN(c2ccccc2F)CC1 | – | -3.71
CCCCn1c(=N)c(S(=O)(=O)c2ccccc2)cc2c(=O)n3cccc(C)c3nc21 | – | -13.2
COc1ccc(NC(=O)C2CCN(c3ccc(Sc4ccc(C)cc4)nn3)CC2)c(OC)c1 | – | -27.1
Cc1ccc(C)c(S(=O)(=O)n2nc(C)c(S(=O)(=O)N3CCC(C)CC3)c2C)c1 | – | -0.0168
COc1ccc(S(=O)(=O)Nc2cc3c(C(=O)OC(C)C)c(C)oc3c3ccccc23)cc1 | 11.3 µM (active) | –
COc1cc(NC(=O)NCC2CCN(Cc3ccc(C)cc3)CC2)cc(OC)c1OC | – | -8.67
Cc1cccc(NC(=O)CN(c2ccc(C(C)C)cc2)S(=O)(=O)c2c(C)nn(C)c2C)c1C | – | -1.83
COc1ccc(-c2onc(C)c2C)cc1S(=O)(=O)NCC1CCN(Cc2cccc(F)c2)CC1 | 14.1 µM (active) | –
Cc1ccccc1CNC(=O)CSc1nnc(C)c2c(C)n(-c3ccccc3)nc12 | 16.8 µM (active) | –
COc1cccc(CNC(=O)C(NS(=O)(=O)c2ccc3nc(C)sc3c2)C(C)C)c1 (configuration not stated) | – | 1.61
Brc1ccc(-c2noc(-c3ccccc3)n2)o1 | – | -13.7
